For eight compounds, growth results are on record in PubChem BioAssay (NCI).

Among the test systems are DU-145 prostate; K-562 leukemia; MALME-3M melanoma; MDA-MB-231 breast; RXF 393 renal; SF-268 CNS; SF-295 CNS; SF-539 CNS; UACC-257 melanoma; M14 melanoma; HCT-15 colon; HT29 colon; SNB-75 CNS; SNB-19 CNS; U251 CNS; PC-3 prostate; SK-MEL-5 melanoma; UACC-62 melanoma; LOX IMVI melanoma; SK-MEL-28 melanoma.
Assay in all cases: NCI-60 one-dose screen, 48 h (100 = growth as untreated, 0 = no growth, -100 = all killed)
Common to all, as to settings: 10 µM unless noted

Structures are written as SMILES. This is part of a sample that, as a whole, favours compounds with a hit. Of some 83,000 tested, about 20% had one in any assay.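 Assay: single dose, 48 h. Readout: percent growth (0 = no net growth; negative = cell death). Active: <10.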 Unmarked numbers belong to inactive results. Active and inactive are the calls of the source.

On to `COc1ccc(C2=Nc3c/c(=C\c4c(O)[nH]c5ccc(Cl)cc45)ccc3=N2)cc1`, for which the growth with DU-145 prostate was 73.2%; in the assay on K-562 leukemia, 19.4%; in the assay with MALME-3M melanoma, 40.8%; with MDA-MB-231 breast it was 42.7%; in the assay on RXF 393 renal, -27.2% (active); in the assay on SF-268 CNS, 53.4%. Also, the growth with SF-295 CNS was 29.6%; with SF-539 CNS, 59.9%; in the assay with UACC-257 melanoma, 54%; in the assay on M14 melanoma, 27.6%; in the assay with HCT-15 colon, 22.5%; in the assay on HT29 colon it was -13.9% (active). Moreover, the growth with SNB-75 CNS was 36.2%; in the assay on SNB-19 CNS it was 65%; in the assay on U251 CNS, 42%; in the assay on PC-3 prostate it was 37%; with SK-MEL-5 melanoma it was 34.7%; with UACC-62 melanoma it was 48.1%. Moreover, the growth in the assay with LOX IMVI melanoma is 9.27% (active); with SK-MEL-28 melanoma, 35.6%.
As for `O=C1/C(=C/c2ccc(-c3ccc(Br)cc3)o2)SC(=S)N1CCc1ccc(O)cc1`, the growth in the assay on DU-145 prostate is 15.7%; with K-562 leukemia it was 3.25% (active); in the assay with MALME-3M melanoma, 73.5%; in the assay on MDA-MB-231 breast, 82.9%; in the assay on RXF 393 renal, 80.5%; in the assay on SF-268 CNS it was 44.4%. Also, the growth with SF-295 CNS was 100%; with SF-539 CNS it was 86.5%; with UACC-257 melanoma it was 77.4%; in the assay with M14 melanoma, 50.9%; in the assay on HCT-15 colon, 78.9%; in the assay on HT29 colon, 76.8%. The growth is 37.9% with SNB-75 CNS; 85.5% with SNB-19 CNS; 78.9% with U251 CNS; 61.3% in the assay with PC-3 prostate; 92.5% in the assay with SK-MEL-5 melanoma; 49.6% with UACC-62 melanoma. The growth in the assay with LOX IMVI melanoma is 71.7%; with SK-MEL-28 melanoma it was 103%.
Regarding `COc1cccc([C@H]2c3[nH]c4ccccc4c3C[C@H]3C(=O)N(CCCCCCC(=O)NO)CC(=O)N23)c1`, the growth in the assay with DU-145 prostate was 76.9%; in the assay with K-562 leukemia it was 27%; in the assay on MALME-3M melanoma, 24.3%; in the assay on MDA-MB-231 breast, 68.7%; with RXF 393 renal it was 75%; in the assay with SF-268 CNS it was 88.4%. The growth with SF-295 CNS was 87.5%; with SF-539 CNS, 60.6%; in the assay on UACC-257 melanoma, 51.6%; in the assay on M14 melanoma, 59.6%; in the assay on HCT-15 colon, 105%; in the assay with HT29 colon it was 56.7%. Also, the growth was 7.84% (active) in the assay with SNB-75 CNS; 68.4% in the assay on SNB-19 CNS; 61.5% with U251 CNS; 42.5% in the assay with PC-3 prostate; 49.8% in the assay on SK-MEL-5 melanoma; 36.8% in the assay with UACC-62 melanoma. The growth in the assay on LOX IMVI melanoma is 49.4%; in the assay with SK-MEL-28 melanoma, 43%.
Regarding `CN1CCN(c2ccc(NC(=O)c3nc4ccc5[nH]ncc5c4c4c3CCCC4)cc2C(F)(F)F)CC1`, the growth in the assay with DU-145 prostate is -27.9% (active); in the assay with K-562 leukemia it was 7.04% (active); with MALME-3M melanoma it was 33.1%; in the assay with MDA-MB-231 breast, 45.8%; in the assay with RXF 393 renal, 72.3%; with SF-268 CNS it was 78%. In addition, the growth in the assay on SF-295 CNS was 97.9%; in the assay with SF-539 CNS, 89.6%; in the assay on UACC-257 melanoma, 98.7%; in the assay with M14 melanoma, 79.5%; in the assay on HCT-15 colon, 2.8% (active); in the assay on HT29 colon, 20.5%. The growth in the assay on SNB-75 CNS is 84.7%; in the assay with SNB-19 CNS it was 81.6%; with U251 CNS it was 78%; in the assay on PC-3 prostate it was 65.4%; with SK-MEL-5 melanoma, 75.8%; with UACC-62 melanoma, 89%. For the same compound, the growth in the assay on LOX IMVI melanoma is -81.7% (active); in the assay on SK-MEL-28 melanoma it was 89.5%.
As for `N#CC1C=CN(CC(N)=O)c2ccc3cccnc3c21` (stereo not given), the growth in the assay with DU-145 prostate is 108%; in the assay on K-562 leukemia, 94.7%; with MALME-3M melanoma it was 97.5%; with MDA-MB-231 breast it was 95.5%; in the assay with RXF 393 renal, 114%; in the assay with SF-268 CNS, 105%. In addition, the growth in the assay with SF-295 CNS is 103%; with SF-539 CNS, 99.1%; in the assay on UACC-257 melanoma, 89%; with M14 melanoma, 97.7%; with HCT-15 colon it was 96.2%; in the assay on HT29 colon, 88.3%. For the same compound, the growth is 87.2% in the assay with SNB-75 CNS; 96.1% in the assay on SNB-19 CNS; 91.7% with U251 CNS; 84.2% with PC-3 prostate; 96.5% in the assay on SK-MEL-5 melanoma; 96.9% with UACC-62 melanoma. The growth is 97.5% in the assay with LOX IMVI melanoma and 104% in the assay on SK-MEL-28 melanoma.
Consider `CC1=C(CCC(C)N(C)Cc2ccc(OCCCN3CCCC3)cc2)C(C)(C)CCC1` (stereo not given), for which the growth was 65.3% in the assay with DU-145 prostate; -22.2% (active) in the assay on K-562 leukemia; -89.4% (active) in the assay with MALME-3M melanoma; -43.6% (active) in the assay with MDA-MB-231 breast; -37.5% (active) with RXF 393 renal; 48.2% with SF-268 CNS. The growth in the assay on SF-295 CNS is -4.45% (active); in the assay with SF-539 CNS, -79% (active); in the assay on UACC-257 melanoma it was -74.3% (active); in the assay with M14 melanoma, -77.2% (active); with HCT-15 colon, -14% (active); in the assay with HT29 colon it was -12% (active). Further, the growth in the assay with SNB-75 CNS is 63.1%; in the assay with SNB-19 CNS, 41.8%; with U251 CNS it was -11.9% (active); with PC-3 prostate, 31.8%; with SK-MEL-5 melanoma it was -93.7% (active); in the assay with UACC-62 melanoma it was -63.9% (active). In addition, the growth in the assay with LOX IMVI melanoma was -81.4% (active); with SK-MEL-28 melanoma, -80.6% (active).
As to `Cc1ccc(Cl)cc1Nc1nc(C(F)(F)F)ccc1C(=O)N/N=C/c1cccnc1`, the growth in the assay with DU-145 prostate was 41.5%; with K-562 leukemia, 7.72% (active); with MALME-3M melanoma, 15%; with MDA-MB-231 breast it was 33.4%; in the assay on RXF 393 renal it was 11.6%; with SF-268 CNS, 27.7%. In addition, the growth with SF-295 CNS is -20.6% (active); with SF-539 CNS, 27.1%; in the assay with UACC-257 melanoma, 28.2%; in the assay with M14 melanoma, 47.9%; in the assay with HCT-15 colon, 19.2%; with HT29 colon, 34.6%. The growth with SNB-75 CNS was 52%; with SNB-19 CNS, 36.8%; with U251 CNS, 2.89% (active); with PC-3 prostate it was 32.4%; with SK-MEL-5 melanoma, -16.4% (active); in the assay with UACC-62 melanoma, 27.6%. In addition, the growth is 18.6% with LOX IMVI melanoma and 39.9% in the assay with SK-MEL-28 melanoma.
With `CN1CCN(Cc2ccc3c(NNC(=O)c4ccccc4)nc4cc(F)ccc4n23)CC1`, the growth in the assay on DU-145 prostate is 27.1%; with K-562 leukemia, 13.6%; with MALME-3M melanoma, 23.5%; in the assay with MDA-MB-231 breast, 43.2%; in the assay on RXF 393 renal it was 39%; with SF-268 CNS, 19.9%. Further, the growth was 16.2% in the assay on SF-295 CNS; 10.8% in the assay with SF-539 CNS; 11.8% with UACC-257 melanoma; 3.61% (active) with M14 melanoma; 33.8% in the assay with HCT-15 colon; 30.7% with HT29 colon. Further, the growth with SNB-75 CNS was 48.8%; with SNB-19 CNS, 27.4%; in the assay on U251 CNS, 12.2%; in the assay on PC-3 prostate, 39.9%; in the assay with SK-MEL-5 melanoma, -26.8% (active); with UACC-62 melanoma it was 4.48% (active). In addition, the growth in the assay on LOX IMVI melanoma is 7.25% (active); in the assay with SK-MEL-28 melanoma, 34.9%.
